# Records with an inconclusive call do not appear. Where a call stands in place of a potency, no number is given. Calls of active or inactive are those of the source. Calls come from the whole dose curve; as a rule, active = well fitted curve in the direction sought with a large enough effect; inconclusive = small, poorly fitted or top-dose-only effect, or another doubt; inactive = no such curve, though single readings can be large; an effect the other way counts as inactive or inconclusive. Bridge positions count the residues as written; N and C are the ends. Square brackets hold non-standard residues; d marks the D form. Peptide text beside a SMILES is read from it. * marks the point of attachment. Octanoyl(6-Me) = CCC(C)CCCCC(=O)*; Dab = NCC[CH](N)C(=O)O
# Key:
# [1] = target: Ubiquitin carboxyl-terminal hydrolase 1 (Homo sapiens) (UniProt O94782); assay: Inhibitors of USP1/UAF1: Pilot qHTS (AID 504865); note: nearly all actives have a fitted effect of over 35% in size
# Chain of Ubiquitin carboxyl-terminal hydrolase 1 (Homo sapiens) (O94782 whole entry, looked up): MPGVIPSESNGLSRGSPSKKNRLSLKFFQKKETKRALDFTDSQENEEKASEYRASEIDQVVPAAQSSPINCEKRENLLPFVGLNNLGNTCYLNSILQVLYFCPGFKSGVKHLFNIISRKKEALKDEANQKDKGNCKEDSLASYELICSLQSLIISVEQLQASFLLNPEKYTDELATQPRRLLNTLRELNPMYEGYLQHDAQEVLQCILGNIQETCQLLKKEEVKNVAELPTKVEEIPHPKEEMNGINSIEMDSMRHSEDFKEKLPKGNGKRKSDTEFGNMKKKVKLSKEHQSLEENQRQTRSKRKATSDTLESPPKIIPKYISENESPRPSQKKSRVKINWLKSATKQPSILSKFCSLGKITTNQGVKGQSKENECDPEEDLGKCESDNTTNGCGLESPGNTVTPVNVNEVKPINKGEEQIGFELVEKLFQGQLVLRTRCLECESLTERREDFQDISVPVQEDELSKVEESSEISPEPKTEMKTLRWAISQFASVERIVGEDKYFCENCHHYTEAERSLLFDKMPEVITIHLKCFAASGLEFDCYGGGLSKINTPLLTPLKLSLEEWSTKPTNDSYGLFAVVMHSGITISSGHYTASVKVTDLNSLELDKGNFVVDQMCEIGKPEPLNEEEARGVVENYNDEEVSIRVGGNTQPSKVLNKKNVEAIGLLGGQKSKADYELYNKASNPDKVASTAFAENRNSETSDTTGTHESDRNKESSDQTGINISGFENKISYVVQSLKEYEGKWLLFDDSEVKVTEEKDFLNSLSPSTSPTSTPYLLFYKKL
# Procedure, shortened: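 1nM USP1/UAF1 + cpd, 15 min RT; start w/ Ub-Rho 150nM final; kinetic FL 480/540 nm, 6 reads q60 s. Buffer 50mM HEPES pH 7.8, 0.5mM EDTA, 1mM TCEP, 0.01% Tween-20, 0.1 mg/ml BSA.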
# [2] = S16 Schwann cell PMP22 intronic element firefly luciferase assay (AID 624032); note: nearly all actives have a fitted effect of over 30% in size
# Procedure, shortened: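 Rat S16 Schwann cells stably carrying firefly luciferase driven by a PMP22 intronic element, in 10% FBS, treated 24 h at 37 C. ONE-Glo luminescence normalized to PTC124 control and DMSO (0%); curves classed by r2, magnitude and activity.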
# [3] = test system: CP201; assay: qHTS profiling for inhibitors of Plasmodium falciparum proliferation (AID 504749); note: nearly all actives have a fitted effect of over 60% in size; conditions: P. falciparum in erythrocytes, SYBR Green DNA, 72 h; series mostly up to 28.7 µM
# Procedure, shortened: (§1)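 P. falciparum-infected erythrocytes (0.3% parasitemia, 2.5% hematocrit) incubated with compound 72 h at 37 C, 5% CO2. Parasite DNA detected by SYBR Green after lysis, overnight at room temperature; normalised to 0.29 uM artemisinin and DMSO.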
# [4] = test system: CP211; assay: as above; conditions: P. falciparum in erythrocytes, SYBR Green DNA, 72 h; series mostly up to 28.7 µM
# Procedure, shortened: as §1
# [5] = test system: CP217; assay: as above; conditions: P. falciparum in erythrocytes, SYBR Green DNA, 72 h; series mostly up to 28.7 µM
# Procedure, shortened: as §1
# [6] = test system: CP250; assay: as above; conditions: P. falciparum in erythrocytes, SYBR Green DNA, 72 h; series mostly up to 28.7 µM
# Procedure, shortened: as §1
# [7] = test system: CP265; assay: as above; conditions: P. falciparum in erythrocytes, SYBR Green DNA, 72 h; series mostly up to 28.7 µM
# Procedure, shortened: as §1
# [8] = test system: CP266; assay: as above; conditions: P. falciparum in erythrocytes, SYBR Green DNA, 72 h; series mostly up to 28.7 µM
# Procedure, shortened: as §1
# [9] = test system: CP268; assay: as above; conditions: P. falciparum in erythrocytes, SYBR Green DNA, 72 h; series mostly up to 28.7 µM
# Procedure, shortened: as §1
# [10] = test system: CP286; assay: as above; conditions: P. falciparum in erythrocytes, SYBR Green DNA, 72 h; series mostly up to 28.7 µM
# Procedure, shortened: as §1
# [11] = test system: CP305; assay: as above; conditions: P. falciparum in erythrocytes, SYBR Green DNA, 72 h; series mostly up to 28.7 µM
# Procedure, shortened: as §1
# [12] = test system: CP325; assay: as above; conditions: P. falciparum in erythrocytes, SYBR Green DNA, 72 h; series mostly up to 28.7 µM
# Procedure, shortened: as §1
# [13] = test system: DIV14; assay: as above; conditions: P. falciparum in erythrocytes, SYBR Green DNA, 72 h; series mostly up to 28.7 µM
# Procedure, shortened: as §1
# [14] = test system: DIV30; assay: as above; conditions: P. falciparum in erythrocytes, SYBR Green DNA, 72 h; series mostly up to 28.7 µM
# Procedure, shortened: as §1
# [15] = test system: ICS; assay: as above; conditions: P. falciparum in erythrocytes, SYBR Green DNA, 72 h; series mostly up to 28.7 µM
# Procedure, shortened: as §1
# [16] = test system: P94_40; assay: as above; conditions: P. falciparum in erythrocytes, SYBR Green DNA, 72 h; series mostly up to 28.7 µM
# Procedure, shortened: as §1
# [17] = test system: PAD; assay: as above; conditions: P. falciparum in erythrocytes, SYBR Green DNA, 72 h; series mostly up to 28.7 µM
# Procedure, shortened: as §1
# [18] = test system: PC15; assay: as above; conditions: P. falciparum in erythrocytes, SYBR Green DNA, 72 h; series mostly up to 28.7 µM
# Procedure, shortened: as §1
# [19] = test system: TAB113; assay: as above; conditions: P. falciparum in erythrocytes, SYBR Green DNA, 72 h; series mostly up to 28.7 µM
# Procedure, shortened: as §1
# [20] = test system: PC26; assay: as above; conditions: P. falciparum in erythrocytes, SYBR Green DNA, 72 h; series mostly up to 28.7 µM
# Procedure, shortened: as §1
# Potency is the fitted concentration of half-maximal effect.
Structure (SMILES),Potency [1],Potency [2],Potency [3],Potency [4],Potency [5],Potency [6],Potency [7],Potency [8],Potency [9],Potency [10],Potency [11],Potency [12],Potency [13],Potency [14],Potency [15],Potency [16],Potency [17],Potency [18],Potency [19],Potency [20]
CCC(C)n1ncn(-c2ccc(N3CCN(c4ccc(OCC5COC(Cn6cncn6)(c6ccc(Cl)cc6Cl)O5)cc4)CC3)cc2)c1=O (stereo not given),inactive,3.22 µM (active),inactive,inactive,inactive,inactive,inactive,inactive,inactive,4.47 µM (active),inactive,inactive,inactive,inactive,2.51 µM (active),inactive,inactive,inactive,inactive,–
CCC(C)CCCCC(=O)NC(CCN)C(=O)NC(C(=O)NC(CCN)C(=O)NC1CCNC(=O)C(C(C)O)NC(=O)C(CCN)NC(=O)C(CCN)NC(=O)C(CC(C)C)NC(=O)C(Cc2ccccc2)NC(=O)C(CCN)NC1=O)C(C)O (stereo not given) ({Octanoyl(6-Me)}-[Dab]T[Dab][Dab][Dab]FL[Dab][Dab]T; lactam 4-C; configuration not given here),50.1 µM (active),inactive,inactive,inactive,–,inactive,–,inactive,inactive,inactive,inactive,inactive,inactive,inactive,inactive,inactive,–,inactive,–,inactive
CC(C)CN(C[C@@H](O)[C@H](Cc1ccccc1)NC(=O)O[C@H]1CCOC1)S(=O)(=O)c1ccc(N)cc1,inactive,inactive,inactive,–,inactive,inactive,inactive,inactive,–,–,–,–,–,–,–,–,inactive,inactive,inactive,inactive
CC(=O)O[C@@]12CO[C@@H]1C[C@H](O)[C@@]1(C)C(=O)[C@H](O)C3=C(C)[C@@H](OC(=O)C(O)[C@@H](NC(=O)OC(C)(C)C)c4ccccc4)C[C@@](O)([C@@H](OC(=O)c4ccccc4)[C@H]21)C3(C)C (stereo not given in full),inactive,–,–,42.6 nM (active),0.0447 µM (active),–,0.0794 µM (active),–,–,0.0178 µM (active),42.6 nM (active),–,1.2 µM (active),53.6 nM (active),0.112 µM (active),0.0355 µM (active),0.126 µM (active),5.62 µM (active),0.0316 µM (active),37.9 nM (active)
CO[C@@H]1[C@@H](OC2OC(C)C(OC3CC(C)(O)C(OC(=O)CC(C)C)C(C)O3)C(N(C)C)C2O)[C@@H](CC=O)C[C@@H](C)C(=O)/C=C\C2O[C@H]2C[C@@H](C)OC(=O)C[C@H]1OC(C)=O (stereo not given in full),inactive,5.73 µM (active),–,–,10 µM (active),10 µM (active),11.2 µM (active),–,8.49 µM (active),4.47 µM (active),–,2.69 µM (active),12 µM (active),–,5.01 µM (active),8.91 µM (active),11.2 µM (active),–,12.6 µM (active),–
COc1cc(/C=C/C(=O)N2CCC=CC2=O)cc(OC)c1OC,inactive,–,–,–,–,–,–,–,–,–,–,–,–,–,–,–,–,–,–,–
Cc1cc(CC(C)CC(C)(C)C)n(O)c(=O)c1 (stereo not given),–,16.1 µM (active),4.78 µM (active),3380 nM (active),2.82 µM (active),1.12 µM (active),2.82 µM (active),3.79 µM (active),2.69 µM (active),2.82 µM (active),2390 nM (active),2.39 µM (active),1.51 µM (active),3790 nM (active),2.51 µM (active),2.82 µM (active),2.82 µM (active),5.01 µM (active),2.82 µM (active),3790 nM (active)
CCC(=O)O[C@@H](OP(=O)(CCCCc1ccccc1)CC(=O)N1C[C@H](C2CCCCC2)C[C@H]1C(=O)O)C(C)C (stereo not given in full),inactive,inactive,inactive,inactive,inactive,inactive,inactive,inactive,inactive,inactive,inactive,inactive,inactive,inactive,inactive,inactive,inactive,inactive,inactive,inactive
Nc1nc(Cl)nc2c1ncn2C1CC(O)C(CO)O1 (stereo not given),–,–,inactive,inactive,–,–,–,inactive,inactive,–,inactive,inactive,inactive,inactive,–,–,–,–,–,inactive
CC1(C)S[C@@H]2[C@H](NC(=O)COc3ccccc3)C(=O)N2[C@H]1C(=O)O,inactive,inactive,inactive,inactive,inactive,inactive,inactive,inactive,inactive,inactive,inactive,inactive,inactive,inactive,inactive,inactive,inactive,inactive,inactive,inactive
CC1CCC(C(C)C)C(OC(=O)c2ccccc2O)C1 (stereo not given),inactive,inactive,inactive,inactive,inactive,inactive,inactive,inactive,inactive,inactive,inactive,inactive,inactive,inactive,inactive,inactive,inactive,inactive,inactive,inactive
CO/N=C(/C(=O)N[C@@H]1C(=O)N2C(C(=O)O)=CCS[C@H]12)c1csc(N)n1,–,inactive,inactive,inactive,inactive,inactive,inactive,inactive,inactive,inactive,inactive,inactive,–,inactive,inactive,inactive,inactive,inactive,inactive,inactive

# — PubChem BioAssay (NCATS)
